Results taken from PubChem BioAssay (NCATS).
Inconclusive results are not listed. Unmarked numbers belong to inactive results. The call rests on the fitted dose curve; in most records, active means well fitted inhibition curve with a large enough effect; inconclusive means small, poorly fitted or top-dose-only effect; inactive means no such curve, though single readings can be large or run the other way.

Target: Retinaldehyde dehydrogenase 3 (Homo sapiens) (UniProt P47895)
Assay: qHTS for Inhibitors of the Aldehyde Dehydrogenase Family (ALDH1A3) Primary screen (AID 2061315);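 further: plate controls were DMSO vehicle for no effect and reference inhibitor for full effect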
Details: ALDH inhibition qHTS; series mostly up to 56 µM; activity change, negative = inhibition: at the top concentration

SMILES	activity change, negative = inhibition [%]
Cc1nnc(C(C)C)n1C1CC2CCC(C1)N2CCC(NC(=O)C1CCC(F)(F)CC1)c1ccccc1 (stereo unspecified)	3.99
Cc1nn(C)c(COc2ccc(N3CCN(S(=O)(=O)N(C)C)CC3)cc2)c1-c1cccc2c(CCCOc3cccc4ccccc34)c(C(=O)O)n(CCN3CCOCC3)c12	1.03
Cc1cc(C)cc(NC(=O)Cc2ccc(OC(C)(C)C(=O)O)cc2)c1	11.2
OC(c1ccc(-c2ccc(CN3CCN(Cc4ccncc4)CC3)cc2)c(F)c1)(C(F)(F)F)C(F)(F)F	5.28
Cn1cncc1C(N)(c1ccc(Cl)cc1)c1ccc2c(c1)c(-c1cccc(Cl)c1)cc(=O)n2C (stereo unspecified)	20.9
CN(C)N(C)C(=O)[C@@]1(Cc2ccccc2)CCCN(C(=O)[C@@H](Cc2c[nH]c3ccccc23)NC(=O)C(C)(C)N)C1	19.5
CC(C)(C)NC(=O)Nc1cccc(Nc2ncc(F)c(NC(C)(C)CO)n2)c1	-2.49
C=C1[C@H](CO)[C@@H](O)C[C@@H]1n1cnc2c(=O)[nH]c(N)nc21	-8.44
CNC(=O)c1ccc(N2C(=S)N(c3cnc(C#N)c(C(F)(F)F)c3)C(=O)C23CCC3)cc1F	12.5
Cn1cc(-c2cnn3c(N)c(Br)c([C@@H]4CCCNC4)nc23)cn1	3.21
Cc1ccc2nc(NC(=O)CSc3nc4c(c(=O)n3-c3ccccc3)SCC4)sc2c1	-11.1
CC1(C)Cc2c(-c3ccccc3)c(-c3ccc(Cl)cc3)c(CC(=O)O)n2C1	26.8
Cc1cc(Nc2ncnc3ccc(-c4ccc(CNCCS(C)(=O)=O)o4)cc23)ccc1Oc1ccn2ncnc2c1	7.99
CCOc1cc2c(c(F)c1OCC)C(=N)N(CC(=O)c1cc(N3CCOCC3)c(OC)c(C(C)(C)C)c1)C2	7.63
COc1cc2c(cc1OC)CN(CCc1ccc(NC(=O)c3cccc4c(=O)c5cccc(OC)c5[nH]c34)cc1)CC2	-4.77
CC(C)C(=O)Nc1ncc(-c2cc(C(F)F)nn2-c2c(Cl)cccc2Cl)s1	11.2
O=C(O)Cn1nnc(-c2cc(N3CCC(Oc4cc(F)ccc4Br)CC3)no2)n1	20.1
O=C(NC[C@H](O)CN1CCc2ccccc2C1)c1cc(NC2COC2)ncn1	17.3
Cn1cc(-c2ccc3nnc(C(F)(F)c4ccc5ncccc5c4)n3n2)cn1	0.551
CCNCc1nc2c(N)nc3ccccc3c2n1CC(C)(C)O	4.41
COc1cccc(Nc2c(C(N)=O)cnc3c(C)cc(S(=O)(=O)c4cccc(C(=O)N(C)C)c4)cc23)c1	-3.98
C[C@H]1Oc2cc(cnc2N)-c2c(nn(C)c2C#N)CN(C)C(=O)c2ccc(F)cc21	-1.65
C=Cc1cc(O)cc2nc(-c3ccc(O)c(F)c3)oc12	-15.8
CC1(C)CCC(c2ccc(Cl)cc2)=C(CN2CCN(c3ccc(C(=O)NS(=O)(=O)c4ccc(N[C@H](CCN5CCOCC5)CSc5ccccc5)c(S(=O)(=O)C(F)(F)F)c4)cc3)CC2)C1	19
CC(=O)N1CCN(CCOc2ccc(C3CCN(C4=Nn5c(nnc5C(F)(F)F)CC4)CC3)cc2)CC1	3.25
CCN(c1cc(-c2ccc(CN3CCOCC3)cc2)cc(C(=O)NCc2c(C)cc(C)[nH]c2=O)c1C)C1CCOCC1	-17
